Bioassay records as filed in PubChem BioAssay.
PLCb3 inh = blocks human PLC-beta3 enzyme activity | Q01970 | Purified PLC-beta3, fluorogenic substrate, fluorescence | inhibition, % at 12.2 µM | actives 0.18% (n = 370,000); in the data active = inhibition above about 11%;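 also: 0% = median of compound wells on plate and 100% = full blocker control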
ADAM10 inh = inhibits human ADAM10; inhibition, % at 7 µM; recombinant ADAM10, EDANS/DABCYL FRET peptide cleavage, 3 h; actives 0.62% (n = 370,000); O14672;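 active = inhibition above a per-campaign cutoff equal to the mean of compounds falling between control-based bounds plus 3 SD, cut at about 20% in these data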;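 also: 0% = DMSO wells while the 100% control is not disclosed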
ADAM17 inh = ADAM17 inhibition, QFRET primary screen; recombinant ADAM17, EDANS/DABCYL FRET peptide cleavage; inhibition, % at 6.95 µM; actives 0.83% (n = 370,000); P78536;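 active = inhibition above the mean of compounds lying between control limits plus 3 SD, set per campaign, cut at about 8.5% in these data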;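 also: 0% = DMSO-only wells as the low control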
proKLK7 act = activates the human kallikrein-7 zymogen | P49862 | AID 652039 | purified proKLK7, EDANS-DABCYL substrate fluorescence; 100% is mature enzyme control, 0% vehicle | actives 0.9% (n = 370,000) | activation, % at 7 µM;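 active = activation above the mean of all tested compounds plus 3 SD, computed per campaign excluding outliers beyond control limits, cut at about 13% in these data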
PLCg1 inh = blocks human PLC-gamma1 enzyme activity; inhibition, % at 12.2 µM; actives 0.84% (n = 370,000); AID 720700; purified PLC-gamma1, fluorogenic substrate, fluorescence; P19174; in the data active = inhibition above about 9.5%
ADAM10 counter = inhibits human ADAM10 in ADAM17 exosite counter-screen | inhibition, % at 6.95 µM | recombinant ADAM10, EDANS/DABCYL FRET peptide cleavage, 3 h | AID 743256 | actives 47% (n = 2,900) | shares compounds with ADAM17 inh;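 active = mean inhibition over the triplicate runs exceeds the activity threshold set in the earlier primary screen, cut at about 20% in these data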;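 also: 0% = DMSO wells and 100% = marimastat wells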
ADAM17 confirm = confirmation of inhibitors of human ADAM17. actives 65% (n = 2,900). inhibition, % at 6.95 µM. recombinant ADAM17, EDANS/DABCYL QFRET peptide cleavage. shares compounds with ADAM17 inh. AID 743257;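 active = mean inhibition across replicates above the hit cutoff set in the primary screen, cut at about 8.5% in these data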;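 also: 0% = DMSO wells and 100% = marimastat wells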
Active calls of the source: *. The list is not random: actives were taken first. Their share in the collection is about 2.9%.

What do the screens show for `C=CCC[C@@H](Cc1ccc(F)cc1)C(=O)OC[C@@H](Cc1c[nH]c2ccccc12)NC(=O)[C@@H](CC=C)CC(=O)N(CCO)Cc1ccccc1`?
PLCb3 inh: -4.7; ADAM10 inh: 6.9; ADAM17 inh: 9.5*; proKLK7 act: 0.4; PLCg1 inh: 0.5; ADAM10 counter: 36.8*; ADAM17 confirm: 21.2*

How did O=C(c1cccc(COc2ccc(Cl)cc2Cl)c1)N1CCN(c2ccccn2)CC1 do in these assays?
PLCb3 inh: -2.9; ADAM10 inh: 15.5; ADAM17 inh: 10.7*; proKLK7 act: 1.1; PLCg1 inh: 3.8; ADAM10 counter: 13.9; ADAM17 confirm: 9.3*

Results for CCN(CC)S(=O)(=O)c1ccc2c(c1)nc(CCC(=O)Nc1ccc3c(c1)OCO3)n2CC ?
PLCb3 inh: 1.2; ADAM10 inh: 2.5; ADAM17 inh: 8.9*; proKLK7 act: 0.6; PLCg1 inh: 2.1; ADAM10 counter: -1.1; ADAM17 confirm: 2.6

What do the screens show for `COc1ccc(S[C@]2(C(=O)N3CCCC3)CC(=O)N(c3ccccc3OC)[C@@H]2c2ccc(OC)cc2)cc1`?
PLCb3 inh: 2.1; ADAM10 inh: 8.9; ADAM17 inh: 7.4; proKLK7 act: 0.0; PLCg1 inh: 3.5

What do the screens show for `COc1cccc(CN(Cc2ccco2)S(=O)(=O)c2ccc(S(=O)(=O)NCc3ccccc3)cc2)c1OC`?
PLCb3 inh: 3.5; ADAM10 inh: 39.0*; ADAM17 inh: 14.0*; proKLK7 act: 0.8; PLCg1 inh: 8.7; ADAM10 counter: 43.1*; ADAM17 confirm: 23.7*

What do the screens show for `C=CCn1c(COc2ccc(C)cc2)nnc1SCC(=O)Nc1ccc(Oc2ccccc2)cc1`?
PLCb3 inh: -0.8; ADAM10 inh: 1.2; ADAM17 inh: 4.7; proKLK7 act: 0.7; PLCg1 inh: -2.9

How did COc1ccc(NC(=O)COc2ccc(/C=N/O)cc2OC)cc1 do in these assays?
PLCb3 inh: -5.5; ADAM10 inh: 10.2; ADAM17 inh: -2.5; proKLK7 act: 0.1; PLCg1 inh: -0.3

What do the screens show for `O=C(CN1C(=O)NC2(CCCCCCC2)C1=O)Nc1cccc(Br)c1`?
PLCb3 inh: -0.4; ADAM10 inh: 8.6; ADAM17 inh: 9.4*; proKLK7 act: -0.3; PLCg1 inh: 8.9; ADAM10 counter: 19.9*; ADAM17 confirm: 12.3*

How did COc1ccc(S(=O)(=O)Nc2cccc3c2O[C@H](CN(C)C(=O)Nc2ccc(C(F)(F)F)cc2)[C@@H](C)CN([C@H](C)CO)C3=O)cc1 do in these assays?
PLCb3 inh: 5.5; ADAM10 inh: 20.8*; ADAM17 inh: 15.6*; proKLK7 act: -0.1; PLCg1 inh: 9.9*; ADAM10 counter: 21.4*; ADAM17 confirm: 14.2*

What do the screens show for `COCCC(=O)N1CCCC(CNS(=O)(=O)c2ccc(OC)cc2)C1` (stereo not given)?
PLCb3 inh: 3.1; ADAM10 inh: -6.7; ADAM17 inh: -1.5; proKLK7 act: 0.3; PLCg1 inh: -1.6

What do the screens show for `NS(=O)(=O)c1cccc(NC(=O)CCSc2ccccc2Cl)c1`?
PLCb3 inh: -3.2; ADAM10 inh: -8.5; ADAM17 inh: -1.5; proKLK7 act: 0.5; PLCg1 inh: 0.9

How did O=C(c1ccc(Cl)c(Cl)c1)N1CCC(Oc2cccnc2)CC1 do in these assays?
PLCb3 inh: 2.0; ADAM10 inh: -3.8; ADAM17 inh: -6.5; proKLK7 act: 0.2; PLCg1 inh: -0.2

How did Nc1nc(CSC(=S)N2CCN(c3ccccc3)CC2)nc(Nc2ccccc2)n1 do in these assays?
PLCb3 inh: -0.8; ADAM10 inh: 16.9; ADAM17 inh: 9.2*; proKLK7 act: 0.3; PLCg1 inh: -0.2; ADAM10 counter: 24.4*; ADAM17 confirm: 15.6*

Results for O=C(COc1ccccc1Br)N1CCN(C(=O)c2cccs2)CC1 ?
PLCb3 inh: -3.8; ADAM10 inh: 7.4; ADAM17 inh: 8.8*; proKLK7 act: 0.0; PLCg1 inh: 13.6*; ADAM10 counter: 12.7; ADAM17 confirm: 9.3*

Results for Cc1cc(C)cc(C(=O)NCC(=O)OCC(=O)N2CCN(S(=O)(=O)c3ccc4ccccc4c3)CC2)c1 ?
PLCb3 inh: -0.4; ADAM10 inh: 14.5; ADAM17 inh: 10.1*; proKLK7 act: 0.1; PLCg1 inh: 0.0; ADAM10 counter: 26.3*; ADAM17 confirm: 12.3*

How did CCc1ccc(NS(=O)(=O)c2ccc3[nH]cc(C(=O)N4CCc5ccccc54)c(=O)c3c2)cc1 do in these assays?
PLCb3 inh: 0.9; ADAM10 inh: 12.5; ADAM17 inh: 10.5*; proKLK7 act: -0.7; PLCg1 inh: 2.9; ADAM10 counter: 13.9; ADAM17 confirm: 10.9*

Results for Cc1ccc(S(=O)(=O)Nc2cccc3c2O[C@H](CN(C)Cc2ccc(-c4ccccc4)cc2)[C@@H](C)CN([C@H](C)CO)C3=O)cc1 ?
PLCb3 inh: 2.0; ADAM10 inh: 23.6*; ADAM17 inh: 12.7*; proKLK7 act: 0.6; PLCg1 inh: 1.5; ADAM10 counter: 44.4*; ADAM17 confirm: 23.7*

What do the screens show for `FC(F)(F)c1ccc(C2[C@H]3CN(Cc4ccc(-c5ccccc5)cc4)[C@H](c4ccccc4)C34CC2(c2ccccc2)C4)cc1` (stereo not given in full)?
PLCb3 inh: 2.8; ADAM10 inh: 5.2; ADAM17 inh: 0.8; proKLK7 act: 0.1; PLCg1 inh: -0.2

How did COc1ccc(CNC(=O)C[C@@H]2C[C@H]3c4cc(NC(=O)NC5CCCC5)ccc4O[C@H]3[C@H](CO)O2)cc1 do in these assays?
PLCb3 inh: -0.8; ADAM10 inh: 6.0; ADAM17 inh: 9.1*; proKLK7 act: 1.7; PLCg1 inh: 0.2; ADAM10 counter: 0.4; ADAM17 confirm: 3.1

How did CCC(C)[C@H]1CNC(=S)N1CCc1cccc2ccccc12 (stereo not given in full) do in these assays?
PLCb3 inh: 4.3; ADAM10 inh: 5.7; ADAM17 inh: 12.7*; proKLK7 act: 0.6; PLCg1 inh: 5.4; ADAM10 counter: 5.4; ADAM17 confirm: 2.8

What do the screens show for `CCCCCCC(=O)n1ccc2ccc(-c3ccc4ccn(Cc5ccc(OC)cc5)c4c3)cc21`?
PLCb3 inh: -83.2; ADAM10 inh: -24.8; ADAM17 inh: -13.2; proKLK7 act: 0.3; PLCg1 inh: -53.1

What do the screens show for `Nc1ccn([C@H]2CS[C@@H](CO)O2)c(=O)n1`?
PLCb3 inh: 0.4; ADAM10 inh: -6.1; ADAM17 inh: -5.0; proKLK7 act: 0.6; PLCg1 inh: -1.6

How did Cn1cccc1/C=C1\SC(=S)N(NC(=O)c2ccc(F)cc2)C1=O do in these assays?
PLCb3 inh: -22.8; ADAM10 inh: 14.9; ADAM17 inh: 12.5*; proKLK7 act: -0.1; PLCg1 inh: -8.2; ADAM10 counter: 7.7; ADAM17 confirm: 4.4

How did COc1ccc(NC(=O)C(c2ccc(C)cc2)N(C)C(=O)Cc2cccs2)cc1 (stereo not given) do in these assays?
PLCb3 inh: 3.9; ADAM10 inh: 7.3; ADAM17 inh: 9.0*; proKLK7 act: 0.2; PLCg1 inh: 7.4; ADAM10 counter: 2.1; ADAM17 confirm: 6.2
